The results in this text go back to PubChem BioAssay AID2315 (National Center for Advancing Translational Sciences (NCATS), 2010).

The whole screen tested about 290,000 compounds, of which about 27,000 (9.3%) were called active. Shown is part of a subset that was picked to be rich in actives. Unmarked numbers belong to inactive results. Rule as the data show it: active = inhibition mostly above about 28% (no sharp cut-off); inactive = mostly below about 43%.

The test can be described thus: A qHTS for Small Molecule Inhibitors of Shiga Toxin. Also: 0% is about no effect. The conditions noted are these: Vero cells, Shiga toxin protein synthesis inhibition reporter; at 38.7 µM, stronger effect = higher value. In general terms: In qHTS, concentration-response curves come from the screen itself.
With `COc1cccc(/C=N/Nc2ncc(C(F)(F)F)cc2Cl)c1O`, the inhibition – broadly, the drop in the measured response relative to a control, in per cent – is -37.7% (active).
As for `CCSc1ccccc1C(=O)Nc1ccc2c(c1)OCO2`, the inhibition is 45.1%.
The figure for `Cc1cccc(OCC(=O)NC2CC(C)(C)NC(C)(C)C2)c1` is 1.98%; for `Cc1ccc(O)c(NC(=O)COc2cc(C)ccc2C)c1` it is -27.8%.
Regarding `COc1ccc(CCN(C(=O)COc2ccccc2)c2nc(-c3ccccc3)cs2)cc1OC`, the inhibition is -8.73%.
For the compound `COC(=O)CN1C(=O)[C@H]2[C@@H](C3CC3)N3C(=O)CN(Cc4ccc(-c5ccccc5)cc4)C(=O)[C@@]3(Cc3ccccc3)[C@H]2C1=O`, the inhibition was 9.74%.
Consider `Cc1ccc(Cn2ncc3c4sc(C)cc4n(C)c3c2=O)c(C)c1`, for which the inhibition was -2.93%.
`Cc1ccc(C(=O)NC2CCN(C(=O)Nc3ccc(F)cc3)CC2)cc1`: the inhibition was -7.26%.
Turning to `Fc1ccc(COc2ccc(-c3nnco3)cc2)cc1`, the inhibition is 63.9% (active).
Turning to `O=C(NC(=S)Nc1ccc(Cl)cc1Cl)C1CC1`, the inhibition is 97.9% (active).
Regarding `Cc1cc(OCC(=O)NCC(O)c2ccccc2)c2c(C)c(C)c(=O)oc2c1` (stereo unspecified), the inhibition was 0.938%.
As to `COc1cc(CO)ccc1OCC(=O)Nc1cccc2ccccc12`, the inhibition is -2.74%.
With `O=C(NCc1ccccc1Cl)c1csc2c1CCCCC2`, the inhibition was 11.2%.
In the case of `Cc1cc(/C=N/n2cnnc2)c(C)n1-c1cccc(C(=O)O)c1` it was 26.3%; in that of `COc1ccc(C2=NN(C(=O)c3ccccc3C(=O)O)C(c3ccccc3O)C2)cc1` (stereo unspecified), 162% (active); in that of `COC(=O)c1ccc(NCC(=O)c2ccccc2)cc1`, 85.2% (active).
Turning to `CCOCCCn1c(SCC(=O)Nc2cc(OC)ccc2OC)nc2ccccc2c1=O`, the inhibition was -1.05%.
For `CC(=O)c1cccc(OCc2cc(C(=O)NC(C)Cc3cccnc3)no2)c1` (stereo unspecified), the inhibition is 36.9%.
For the compound `C=CCN(C(=O)Nc1ccc2oc(C)nc2c1)c1ccccc1`, the inhibition is 117% (active).
In the case of `Cc1cc(=O)oc2c3c(cc(OCC(=O)NCCC(=O)N[C@@H](C)C(=O)O)c12)OC(C)(C)CC3` it was -4.24%; in that of `O=C(NCc1ccc(F)cc1)C1CCN(C(=O)Nc2ccc(F)cc2)CC1`, -9.53%.
Consider `CC(=O)c1ccc(NC(=O)c2ccc(-n3cncn3)c([N+](=O)[O-])c2)cc1`, for which the inhibition was -21.9%.
In the case of `Cc1ccccc1Nc1c([N+](=O)[O-])ccc2nonc12` it was -12%; in that of `O=[N+]([O-])c1cccc(C2=NCCS2)c1`, 8.55%.
The figure for `Cc1cccc(C(=O)NNC(=O)CSc2nnc(C(C)C)n2C)c1` is -2.77%; for `NC(=O)c1ccc(N2CCOCC2)nc1` it is -13.6%; for `COc1ccc(N2CCN(C(=O)[C@@H](NC(=O)c3cc(OC)cc(OC)c3)C(C)C)CC2)cc1` it is 2.67%.
With `O=C(c1cnc(Cl)c(Cl)c1)N1CCN(S(=O)(=O)c2ccc(F)cc2)CC1`, the inhibition was 1.5%.
Consider `O=C(Nc1ccc2nccnc2c1)c1ccco1`, for which the inhibition was 98.5% (active).
In the case of `COCCN1C(=O)C(=O)/C(=C(/O)c2ccc(S(=O)(=O)N3CCCCC3)cc2)C1c1ccc(OC)c(OC)c1` (stereo unspecified), the inhibition was 11%.
In the case of `O=C(N/N=C/c1ccc([N+](=O)[O-])cc1)C(=O)N1CCCC1`, the inhibition is 19%.
The figure for `COc1ccc(-c2c(-c3ccc(OC)cc3O)nc(C)nc2C(F)(F)F)cc1` is 2.92%; for `O=C(Nc1ccc(C(=O)NCc2ccccc2Cl)cc1)C1=CSCCO1` it is 47.1% (active).
In the case of `CCNC(=S)N(CCN(CC)CC)Cc1cc2cc3c(cc2[nH]c1=O)OCO3` it was -7.63%.
As for `CCn1c(SCc2cccc(C(=O)O)c2)nnc1-c1ccc(Cl)cc1`, the inhibition is 7.08%.
On to `Cc1cc(Nc2ccccc2)n(CCC#N)n1`, for which the inhibition is -1.92%.
On to `CCOc1ccc(NC(=O)c2cccc3c2C(=O)N(CC2CCCO2)C3)cc1` (stereo unspecified), for which the inhibition is 11.4%.
`O=C(Nc1ccc(S(=O)(=O)N2CCCC2)cc1Cl)C1=COCCO1`: the inhibition is -24.5%.
Consider `CC(C)(C)c1ccc(/C=C/C(=O)NCCCn2ccnc2)cc1`, for which the inhibition is -13.7%.
For `COc1ccc(OC)c(C(C)NC(=S)Nc2ccc(S(=O)(=O)Nc3ncccn3)cc2)c1` (stereo unspecified), the inhibition was -14%.
The figure for `N=C1C(c2nc3ccccc3[nH]2)=C(O)CN1NC(=O)c1c[nH]c2ccccc12` is -8.44%; for `O=C(CCCc1ccccc1)NCc1ccccc1` it is 39.1% (active); for `O=C(Nc1ccccc1Cl)Nn1cnnc1` it is 14.1%.
With `CC(C)CNC(=S)NC(=O)c1ccc(Cl)cc1`, the inhibition was 90.8% (active).
In the case of `O=C(CSc1nnc(-c2ccco2)n1CC1CCCO1)c1ccccc1` (stereo unspecified) it was 21.9%; in that of `CN1CCN(S(=O)(=O)c2ccc(NC(=S)NC(=O)C3CC3)cc2)CC1`, 11.7%; in that of `C#CC(C)(C)NC(=O)c1cnc(-c2ccccc2)nc1-c1ccccc1`, -5.15%.
The figure for `O=C(Nc1ccc2c(c1)OCO2)C1CC(c2c(F)cccc2Cl)=NO1` (stereo unspecified) is 72.1% (active); for `CCCNC(=O)NCc1ccc(N2CCCC2=O)cc1` it is -8.65%; for `CCOc1ccc2[nH]c(=O)c(CN(CCCO)S(=O)(=O)c3ccc(F)cc3)cc2c1` it is -6.85%.
Take `CCc1ccccc1NC(=O)NCCN1CCCCC1`: the inhibition is -9.72%.
The figure for `Cc1cccc(C(=O)Nc2ccc(CC(=O)O)cc2)c1` is 18.5%; for `CC(C)[C@H](NC(=O)N1CCn2c1nc1ccccc12)C(=O)NCCc1ccccc1` it is 31.8%.
As to `C[C@H](NC(=O)C1CCN(S(=O)(=O)c2ccccc2)CC1)C(=O)NCc1ccccc1`, the inhibition was -3.31%.
For `CSCc1nnc(NC(=O)c2ccc(S(=O)(=O)N3CCCCC3C)cc2)o1` (stereo unspecified), the inhibition was -11%.
With `O=C(N/N=C\C1CC=CCC1)c1ccc(Br)o1` (stereo unspecified), the inhibition was 67.4% (active).
As for `COc1ccc(NC(=S)N2CCCC(CO)C2)c(OC)c1` (stereo unspecified), the inhibition was -3.35%.
Consider `NS(=O)(=O)c1ccc(NC(=O)COC(=O)c2cc3ccccc3oc2=O)cc1`, for which the inhibition is 16.5%.
On to `CC(C)(C)c1ccc(Cn2nnc3c(=O)[nH]c(C4CCCN(C(=O)c5ccco5)C4)nc32)cc1` (stereo unspecified), for which the inhibition was 2.02%.
Turning to `O=C(NCc1ccncc1)C1CCN(C(=O)c2cccc(Cl)c2)CC1`, the inhibition was 4.24%.
Take `Nc1nc(CC(=O)CSc2ccc(Cl)cc2)nc(Nc2ccc(F)cc2)n1`: the inhibition was -6.2%.
